# Compound activity as filed in PubChem.
# Rows were chosen to be rich in hits. Some 16% of all compounds tested hit in one or more screens of this group.
# DT40 TDP1 CPT: qHTS for Inhibitors of human tyrosyl-DNA phosphodiesterase 1 (TDP1): qHTS in cells in presence of CPT; 420,000 compounds, 12% hits; chicken DT40 Tdp1-/-;hTDP1 cells + 20 nM CPT, ATP luminescence, 48 h; Potency, µM (top dose mostly 46.2 µM), for inactives: top-dose activity change, negative = growth inhibition, most hits filed as inhibitors; further: potency means the concentration at half of the fitted maximal effect; on the % scale 0 is the no-effect control and ±100 the full control effect; nearly all actives have a fitted effect of over 55% in size
#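 Cell growth measured by CellTiter-Glo luminescence after a minimum 48 h, 37 C compound exposure with 20 nM CPT in Tdp1-knockout DT40 cells stably expressing hTDP1, seeded 400/well; qHTS titration format.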
# uPA surface inh: qHTS for Inhibitors of Cell Surface uPA Generation; cell surface uPA generation assay, qHTS; Potency, µM (series often up to 38.3 µM), for inactives: top-dose activity change, negative = inhibition, most hits filed as inhibitors; 330,000 compounds, 0.31% hits; AID 540303, 2011; active means well fitted inhibition curve with a large enough effect; inconclusive means small, poorly fitted or top-dose-only effect; inactive means no such curve, though single readings can be large or run the other way; tested in mouse RAW 264.7 cells; further: potency means the concentration at half of the fitted maximal effect; on the % scale 0 is the no-effect control and ±100 the full control effect; nearly all actives have a fitted effect of over 55% in size
# TDP1 cell noCPT: qHTS for Inhibitors of human tyrosyl-DNA phosphodiesterase 1 (TDP1): qHTS in cells in absence of CPT; DT40 Tdp1-/- hTDP1 cells, no CPT, ATP luminescence, 48 h; 420,000 compounds, 15% hits; Potency, µM (highest dose often 46.2 µM), without a hit: top-dose activity change, negative = growth inhibition, actives largely listed as inhibitors; further: potency means the concentration at half of the fitted maximal effect; on the % scale 0 is the no-effect control and ±100 the full control effect; nearly all actives have a fitted effect of over 55% in size
#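 Cells were dispensed at 400 per well, compounds added by pin tool, plates incubated ≥48 hr at 37 °C, then CellTiter-Glo added for 30 min at room temperature before luminescence reading. Line: DT40 Tdp1-/- complemented with hTDP1; camptothecin omitted.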
# miR-21 reporter: qHTS Assay for Modulators of miRNAs and/orActivators of miR-21; AID 2288, 2010; Potency, µM (highest dose often 38.3 µM), for the others: at the highest dose activity change, positive = activation, most hits filed as activators; 340,000 tested, under 10 active; HeLa miR-21 FLuc reporter, luciferase, 48 h;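 further: % of control where 0% means no effect; miR-21 action dims this reporter so a rising signal means less miR-21 action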
#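 HeLa miR-21-FLuc reporter line, endogenous miR-21; 2000 cells/well in DMEM/10% FBS; compound titration up to ~40uM final, 48 h, 37 degree Celsius; luciferase detection reagent, 15 min lysis, CCD luminescence.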
# TDP1 block: qHTS Assay for Inhibitors of Tyrosyl-DNA Phosphodiesterase (TDP1); Potency, µM (doses to about 130 µM), for inactives: at the top dose activity change, negative = inhibition, most hits filed as inhibitors; Tyrosyl-DNA phosphodiesterase 1 (Homo sapiens), Q9NUW8; 350,000 compounds, 0.28% hits; recombinant TDP1, AlphaScreen DNA substrate cleavage; AID 485290, 2010; further: potency means the concentration at half of the fitted maximal effect; on the % scale 0 is the no-effect control and ±100 the full control effect; nearly all actives have a fitted effect of over 40% in size
# Target sequence (Q9NUW8 whole entry, looked up): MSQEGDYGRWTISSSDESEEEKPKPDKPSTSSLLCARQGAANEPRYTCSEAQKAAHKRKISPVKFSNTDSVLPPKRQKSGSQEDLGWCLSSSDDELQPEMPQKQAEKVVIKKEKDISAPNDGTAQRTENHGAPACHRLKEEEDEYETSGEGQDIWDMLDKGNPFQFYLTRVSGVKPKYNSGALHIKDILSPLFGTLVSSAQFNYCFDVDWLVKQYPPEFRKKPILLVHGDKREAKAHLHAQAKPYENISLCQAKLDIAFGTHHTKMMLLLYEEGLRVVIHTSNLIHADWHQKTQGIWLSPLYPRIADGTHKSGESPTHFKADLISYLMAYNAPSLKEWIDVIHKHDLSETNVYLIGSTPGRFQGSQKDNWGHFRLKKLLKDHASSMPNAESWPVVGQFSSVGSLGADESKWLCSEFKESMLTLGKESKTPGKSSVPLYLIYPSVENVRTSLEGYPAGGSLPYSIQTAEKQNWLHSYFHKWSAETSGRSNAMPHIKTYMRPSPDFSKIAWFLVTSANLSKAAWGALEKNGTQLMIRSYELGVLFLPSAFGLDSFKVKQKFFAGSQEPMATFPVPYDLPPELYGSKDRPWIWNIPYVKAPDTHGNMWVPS
#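 AlphaScreen read-out: signal falls as enzyme removes the 3' tyrosine-FITC from a 5'-biotinylated DNA oligo (15 nM, 5 min, RT). Enzyme was E. coli-made recombinant Tdp1 at 1 nM, exposed to compound for 15 min beforehand; beads 10 ug/ml, 10 min.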
# The depositor's hits bear a star; ? = inconclusive; . = not tested or not shown; [ ] = dose if it differs, or a comment. Unless noted, the call rests on the fitted dose curve; in most records, active means well fitted curve in the direction sought with a large enough effect; inconclusive means small, poorly fitted or top-dose-only effect, or another doubt; inactive means no such curve, though single readings can be large; an effect the other way counts as inactive or inconclusive.
SMILES,DT40 TDP1 CPT,uPA surface inh,TDP1 cell noCPT,miR-21 reporter,TDP1 block
O=C1C=C(NCc2ccco2)C2(CCCCC2)O1,3.1%,-6.7%,-4.4%,4.2%,-4.5%
O=C(Cc1cccs1)Nc1nc(-c2cccnc2)cs1,16.4µM*,5.6%,8.2µM*,7.4%,5.7%
COCCN(C(=O)COC(=O)/C=C/c1ccc(C(F)(F)F)cc1)c1c(N)n(Cc2ccccc2)c(=O)[nH]c1=O,20.6µM*,0.9%,20.6µM*,.,-7.4%
CCOC(=O)N(C)c1c(CC)nc2c(OCc3ccccc3)cccn12,20.6µM*,.,23.1µM*,.,.
CCSc1nc(-c2ccco2)ccc1C#N,23.1µM*,1.7%,?,-5.4%,-8.4%
CC(C)c1ccc(Nc2c(-c3ccccn3)nc3ccccn23)cc1,9.2µM*,.,2.06µM*,?,17.6%
O=C(OCC(=O)N1CCc2ccccc21)[C@@H]1CC(O)CN1S(=O)(=O)c1ccc(Cl)cc1 (stereo partly specified),?,-9.2%,?,.,-0.4%
O=C(c1[nH]c(C(F)(F)F)nc1-c1ccccc1)N1CCCCC1,4.5%,.,-4.0%,.,.
CCc1ccc(-c2csc(NC(=O)c3cccnc3)n2)cc1,?,-5.1%,16.4µM*,1.3%,7.6%
CN1CCN(c2nc3ccccc3nc2C(C#N)C(=O)OC2CCCCC2)CC1 (stereo unspecified),29.1µM*,-2.2%,?,-3.4%,4.0%
CCN=C1S/C(=C\c2cc(OCC)c(O)cc2Br)C(=O)N1CC,20.6µM*,-3.1%,11.6µM*,7.4%,-2.5%
COc1cccc(-c2nnc3n2N=C(c2ccccc2OC)CS3)c1,.,.,.,.,11.5%
O=C(CN1CCC(Cc2ccccc2)CC1)NCCc1ccc(F)cc1,1.7%,-4.4%,-28.2%,1.5%,-3.7%
Cc1cc(C)nc(NC(=O)COc2cc(Cl)cc(Cl)c2)n1,-7.3%,-6.8%,6.6%,-5.0%,0.0%
COc1cc(C2c3cc4c(cc3OC(Nc3ccc(C(=O)O)cc3)C2C)OCO4)cc(OC)c1OC (stereo unspecified),1.3µM*,-12.3%,1.16µM*,.,.
CCSc1nc2ccccc2c(=O)n1OCC(=O)OC,2.4%,0.6%,6.0%,-0.2%,0.0%
CC(C)C(=O)Nc1ccc(C(=O)NNC(=O)C(c2ccccc2)c2ccccc2)cc1,-18.3%,.,-21.6%,-0.7%,-7.9%
O=C(CCC1CCCN(C(=O)c2ccc3[nH]ccc3c2)C1)N1CCN(c2ccccn2)CC1 (stereo unspecified),23.1µM*,5.1%,20.6µM*,28.4%,4.9%
COc1ccc(C)cc1S(=O)(=O)Nc1ccc(-n2c(C)nc3ccccc3c2=O)cc1,?,11.5%,?,.,0.3%
Oc1ccc(-c2csc(-c3cccnc3)n2)c(O)c1,?,-13.6%,?,-16.1%,5.3%
Cc1ccc(C)c(Cn2c(=O)n(CCc3ccccc3)c(=O)c3c(C)c(C)sc32)c1,-9.9%,.,8.8%,-3.5%,1.8%
CCC(=O)N1CCc2cc(S(=O)(=O)NC(Cc3ccccc3)C(=O)Nc3ccc(Cl)cc3)ccc21 (stereo unspecified),?,.,?,0.1%,4.7%
Cc1ccc(-c2nnc(SCC(=O)NCC3CCCO3)nc2-c2ccc(C)cc2)cc1 (stereo unspecified),?,-4.1%,23.1µM*,.,-7.4%[0.505 µM]
COc1ccc(-n2c(-c3ccccc3)c[n+]3c2CCC3)cc1,2.06µM*,-16.0%,2.31µM*,?,.
Cc1ccc(-c2nnc(Nc3ccc(O)cc3)c3ccccc23)cc1S(=O)(=O)NC(C)(C)CO,16.4µM*,.,8.2µM*,-6.9%,.
SMILES,DT40 TDP1 CPT,uPA surface inh,TDP1 cell noCPT,miR-21 reporter,TDP1 block
O=C(CN(Cc1ccco1)C(=O)CNS(=O)(=O)c1ccc(Cl)cc1)NCC1CCCO1 (stereo unspecified),8.9%,-1.5%,-4.0%,9.9%,-0.6%
COc1ccc(CCN(C(=O)C(F)(F)F)C(C(=O)NC2CCCC2)c2cccs2)cc1 (stereo unspecified),6.51µM*,-21.8%,6.51µM*,2.4%,-9.9%
OC(COCC(F)(F)C(F)(F)C(F)(F)C(F)F)Cn1c2ccc(Cl)cc2c2cc(Cl)ccc21 (stereo unspecified),3.66µM*,-11.7%,2.59µM*,?,-5.3%
Cc1ccccc1/C=C1\CCCc2ccccc2C1=O,-21.1%,-7.4%,-26.4%,-57.9%,2.2%
COCC1CCCN(C(=O)c2ccc3nc(Cc4cccc(Cl)c4)oc3c2)C1 (stereo unspecified),25.9µM*,-8.6%,14.6µM*,-38.4%,4.5%
O=C(NC1CCCC1)c1ccc2c(c1)N(Cc1ccc(C(F)(F)F)cc1)C(=O)c1ccccc1S2,20.6µM*,.,9.2µM*,11.2%,4.7%
CSc1ccccc1NC(=O)CN(C)C(=O)c1ccc(NC(=O)c2cccs2)cc1,?,23.7%,?,.,1.8%
O=S(=O)(Nc1ccc(-c2ccc(N3CCCC3)nn2)cc1)c1ccc(C(F)(F)F)cc1,?,.,?,13.5%,1.8%
O=C1NC(=O)/C(=C\c2ccc(Br)o2)S1,-0.1%,6.2%,-25.5%,-26.6%,.
Cc1ccc(Oc2c(C(F)(F)F)oc3c(CN4CCCCC4C)c(O)ccc3c2=O)cc1 (stereo unspecified),?,.,25.9µM*,-0.5%,.
CC(=O)Nc1ccc(-c2nnc(SCC(=O)c3ccc4c(c3)Cc3ccccc3-4)n2C)cc1,13µM*,.,11.6µM*,4.3%,5.3%
Cc1nc(-c2ccc(C)c(S(=O)(=O)N3CCC(C(=O)NCc4ccc(F)cc4)CC3)c2)no1,2.59µM*,.,5.17µM*,19.7%,0.5%
CN(C)C(/C=C/Nc1ccc(C#N)cc1)=C(C#N)C#N,-2.4%,4.2%,-8.5%,-6.5%,2.9%
COc1cccc(/C=N/NC(=O)C(=O)N/N=C/c2cccc(OC)c2O)c1O,1.03µM*,-0.2%,1.64µM*,-0.2%,4.9%
CCOC(=O)c1sc(=NC(=O)CCS(=O)(=O)c2ccccc2)n(C)c1C,21.8%,-1.2%,7.2%,-5.4%,3.6%
CCOC(=O)c1sc(-c2ccc(Cl)cc2Cl)nc1O,25.9µM*,2.4%,18.4µM*,-18.6%,0.0%
CCc1ccc(NC(=O)c2ccc3c(c2)nnn3CC)cc1,9.8%,.,?,-51.8%,5.3%
Cc1cccc(NC(=O)CSc2cn(CC(=O)N3CCCC3)c3ccccc23)c1C,-26.9%,.,?,13.6%,5.1%
COc1ccc(CCn2c(=S)[nH]c(=O)c3c(C)cc(C)nc32)cc1OC,1.7%,.,-19.3%,.,-1.2%
CCCn1c(COc2ccccc2)nc2ccccc21,?,2.0%,?,-19.5%,.
CC(=O)N1CCN(C(=O)c2ccc3oc(CCCc4ccccc4)nc3c2)CC1,-5.6%,6.8%,-5.9%,-9.6%,3.5%
Cc1ccc(-n2nnnc2Sc2nc([N+](=O)[O-])nn2C)c(C)c1,16.4µM*,-6.9%,?,.,.
